According to PubChem BioAssay (Tox21):
Inconclusive results are not listed. Calls of active or inactive are those of the source. Unless noted, the call rests on the fitted dose curve; in most records, active means well fitted curve in the direction sought with a large enough effect in the repeat runs; inconclusive means weak or mixed curves; inactive means no such curve, though single readings can be large; an effect the other way counts as inactive or inconclusive.

How the values were obtained:
[1] = qHTS assay to identify small molecule antagonists of the thyroid receptor (TR) signaling pathway - cell viability counter screen (AID 743064); further: nearly all actives have a fitted effect of over 50% in size; further: potency means the concentration at half of the fitted maximal effect
Procedure, shortened: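 GH3.TRE-Luc rat pituitary cells carrying a TRE-luciferase reporter were treated with compound plus 1 nM T3 (final) for 23.5 h at 37 °C. Viability was then read in the same wells by CellTiter-Fluor fluorescence after a further 30 min.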

[2] = qHTS assay to identify small molecule antagonists of the estrogen receptor alpha (ER-alpha) signaling pathway - cell viability counter screen (AID 743074; calls by dose curve;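 further: HEK293 cells carrying ER-alpha-UAS-bla reporter stimulated with 17beta-estradiol; nearly all actives have a fitted effect of over 45% in size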; further: potency means the concentration at half of the fitted maximal effect)
[3] = qHTS assay to identify small molecule antagonists of the estrogen receptor alpha (ER-alpha) signaling pathway using the BG1 cell line - cell viability counter screen (AID 743081);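 further: compound given together with 17beta-estradiol as the ER stimulus; nearly all actives have a fitted effect of over 45% in size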; further: potency means the concentration at half of the fitted maximal effect
Aromatase (Homo sapiens) = Aromatase (Homo sapiens) (UniProt P11511); assay: qHTS assay to identify aromatase inhibitors (AID 743083); further: series mostly up to about 70 µM; nearly all actives have a fitted effect of over 55% in size
[4] = qHTS assay to identify aromatase inhibitors - cell viability counter screen (AID 743084);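 further: cells stimulated with testosterone during compound exposure; nearly all actives have a fitted effect of over 55% in size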; further: potency means the concentration at half of the fitted maximal effect
[5] = biological target: Aryl hydrocarbon receptor (Homo sapiens) (UniProt P35869); assay: qHTS assay to identify small molecule that activate the aryl hydrocarbon receptor (AhR) signaling pathway (AID 743085); further: nearly all actives have a fitted effect of over 15% in size; further: potency means the concentration at half of the fitted maximal effect;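 on activation: HG2L7.5c1 human HepG2 liver cells with stably integrated DRE-driven firefly reporter; series mostly up to about 70 µM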
Procedure, shortened: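 HepG2 cells (HG2L7.5c1) stably carrying a firefly luciferase reporter driven by 20 dioxin responsive elements were exposed to compound for 24 h at 37C after a 5 h settling period; luminescence rise (ONE-Glo) indicated activation.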

[6] = qHTS assay to identify small molecule that activate the aryl hydrocarbon receptor (AhR) signaling pathway - cell viability counter screen (AID 743086);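 further: HepG2 liver cells carrying the AhR DRE luciferase reporter; series mostly up to about 70 µM; nearly all actives have a fitted effect of over 45% in size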
Procedure, shortened: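 HepG2-AhR-luc (HG2L7.5c1) cells, 4000/well, treated 24 h at 37 C with compound; viability measured as CellTiter-Fluor fluorescence after 30 min in the same wells as the luciferase read.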

[7] = biological target: Peroxisome proliferator-activated receptor gamma (Homo sapiens) (UniProt P37231); assay: qHTS assay to identify small molecule agonists of the peroxisome proliferator-activated receptor gamma (PPARg) signaling pathway (AID 743094; active means well fitted activation curve with a large enough effect in the signal ratio in the repeat runs, not every such curve was filed as active; the % refers to the signal ratio)
Procedure, shortened: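 Stably transfected HEK293H cells (GeneBLAzer PPARg UAS-bla) were incubated with test substances for 17 h at 37C after a 5 h pre-incubation; beta-lactamase activity was then detected by FRET substrate fluorescence.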

[8] = qHTS assay to identify small molecule antagonists of the thyroid receptor (TR) signaling pathway (AID 743065); further: series mostly up to about 70 µM; nearly all actives have a fitted effect of over 55% in size
Procedure, shortened: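 GH3.TRE-Luc rat pituitary cells (two TREs driving luciferase) were dosed with compound, then stimulated with 1 nM T3 (final) for 23.5 h at 37 C. ONE-Glo luminescence was the read-out, with CellTiter-Fluor fluorescence as the cytotoxicity counter-screen.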

[9] = test system: thyroid hormone receptor (rat, GH3 cells); assay: qHTS assay to identify small molecule agonists of the thyroid receptor (TR) signaling pathway (AID 743066; calls by dose curve)
[10] = biological target: Estrogen receptor (Homo sapiens) (UniProt P03372); assay: qHTS assay to identify small molecule antagonists of the estrogen receptor alpha (ER-alpha) signaling pathway (AID 743069; active means well fitted curve in the direction sought with a large enough effect in the signal ratio in the repeat runs, not every such curve was filed as active; the % refers to the signal ratio)
Procedure, shortened: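 HEK293 ER-alpha-UAS-bla GripTite cells, held overnight in 2% charcoal-stripped FBS, 5,000 cells/well, preincubated 4 h, then compound plus 17beta-estradiol for 18 h at 37C. Beta-lactamase read by LiveBLAzer B/G FRET substrate, 2 h at room temperature.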

[11] = biological target: Estrogen receptor (Homo sapiens) (UniProt P03372); assay: qHTS assay to identify small molecule agonists of the estrogen receptor alpha (ER-alpha) signaling pathway (AID 743075; calls by dose curve)
[12] = qHTS assay to identify small molecule antagonists of the estrogen receptor alpha (ER-alpha) signaling pathway using the BG1 cell line (AID 743080; calls by dose curve;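 further: BG1 cells stimulated with 17beta-estradiol alongside compound; series mostly up to about 70 µM; nearly all actives have a fitted effect of over 25% in size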)
Procedure, shortened: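 Seeding, 24 h rest, compound transfer from DMSO, 17beta-estradiol addition, 21.5 h incubation, CellTiter-Fluor (30 min, 37 C), then ONE-Glo (30 min, room temperature): this sequence was run on BG1-Luc-4E2 reporter cells.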

[13] = biological target: Estrogen receptor (Homo sapiens) (UniProt P03372); assay: qHTS assay to identify small molecule agonists of the estrogen receptor alpha (ER-alpha) signaling pathway using the BG1 cell line (AID 743079); further: nearly all actives have a fitted effect of over 20% in size; further: potency means the concentration at half of the fitted maximal effect
[14] = qHTS assay for small molecule agonists of the antioxidant response element (ARE) signaling pathway (AID 743202; active means well fitted activation curve with a large enough effect in the signal ratio in the repeat runs, not every such curve was filed as active; the % refers to the signal ratio; further: potency means the concentration at half of the fitted maximal effect)
Procedure, shortened: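 ARE-bla HepG2 cells (beta-lactamase reporter under the antioxidant response element), plated 5 hours, then exposed to compounds 16 hours at 37 C. LiveBLAzer B/G FRET substrate added for 2 hours at room temperature; fluorescence intensity read.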

[15] = qHTS assay for small molecule agonists of the antioxidant response element (ARE) signaling pathway - cell viability counter screen (AID 743203; calls by dose curve; further: potency means the concentration at half of the fitted maximal effect; nearly all actives have a fitted effect of over 55% in size)
Procedure, shortened: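 Cells (ARE-bla HepG2, 2,000/well) receive DMSO-dissolved compounds after a 5 hrs rest. Plates incubate 16 hrs at 37C/5% CO2. CellTiter-Glo luminescence is then recorded after 30 min at room temperature.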

Measured: Potency

Sequence of Estrogen receptor (Homo sapiens) (P03372 whole entry, looked up): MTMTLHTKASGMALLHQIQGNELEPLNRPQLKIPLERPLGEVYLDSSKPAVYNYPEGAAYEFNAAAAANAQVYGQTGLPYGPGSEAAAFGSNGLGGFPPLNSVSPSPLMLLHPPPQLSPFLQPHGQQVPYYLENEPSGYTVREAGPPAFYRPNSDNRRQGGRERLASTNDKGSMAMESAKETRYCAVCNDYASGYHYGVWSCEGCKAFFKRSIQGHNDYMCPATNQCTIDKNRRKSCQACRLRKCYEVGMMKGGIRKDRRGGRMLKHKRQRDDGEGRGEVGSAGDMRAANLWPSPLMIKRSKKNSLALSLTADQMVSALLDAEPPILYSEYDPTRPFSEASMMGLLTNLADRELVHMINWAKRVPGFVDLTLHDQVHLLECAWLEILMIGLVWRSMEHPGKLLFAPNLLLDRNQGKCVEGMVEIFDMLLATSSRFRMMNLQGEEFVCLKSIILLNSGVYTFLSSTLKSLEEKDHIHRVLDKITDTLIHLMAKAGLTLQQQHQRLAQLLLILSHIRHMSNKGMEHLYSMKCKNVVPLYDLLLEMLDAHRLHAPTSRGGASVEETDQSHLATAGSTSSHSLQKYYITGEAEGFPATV
Sequence of Aromatase (Homo sapiens) (P11511 whole entry, looked up): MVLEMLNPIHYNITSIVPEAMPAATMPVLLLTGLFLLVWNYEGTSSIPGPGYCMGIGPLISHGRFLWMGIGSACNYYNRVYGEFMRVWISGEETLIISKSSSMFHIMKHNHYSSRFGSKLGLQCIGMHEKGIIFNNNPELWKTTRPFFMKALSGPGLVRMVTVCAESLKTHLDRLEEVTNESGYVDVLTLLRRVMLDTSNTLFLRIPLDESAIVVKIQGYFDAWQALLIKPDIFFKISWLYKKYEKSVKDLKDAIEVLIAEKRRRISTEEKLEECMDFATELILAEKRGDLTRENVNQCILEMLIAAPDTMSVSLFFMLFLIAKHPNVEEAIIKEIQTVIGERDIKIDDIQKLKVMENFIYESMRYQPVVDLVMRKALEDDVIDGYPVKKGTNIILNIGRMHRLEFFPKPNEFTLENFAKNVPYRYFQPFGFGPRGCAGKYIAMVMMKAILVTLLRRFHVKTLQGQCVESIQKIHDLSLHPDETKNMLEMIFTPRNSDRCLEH
Sequence of Aryl hydrocarbon receptor (Homo sapiens) (P35869 whole entry, looked up): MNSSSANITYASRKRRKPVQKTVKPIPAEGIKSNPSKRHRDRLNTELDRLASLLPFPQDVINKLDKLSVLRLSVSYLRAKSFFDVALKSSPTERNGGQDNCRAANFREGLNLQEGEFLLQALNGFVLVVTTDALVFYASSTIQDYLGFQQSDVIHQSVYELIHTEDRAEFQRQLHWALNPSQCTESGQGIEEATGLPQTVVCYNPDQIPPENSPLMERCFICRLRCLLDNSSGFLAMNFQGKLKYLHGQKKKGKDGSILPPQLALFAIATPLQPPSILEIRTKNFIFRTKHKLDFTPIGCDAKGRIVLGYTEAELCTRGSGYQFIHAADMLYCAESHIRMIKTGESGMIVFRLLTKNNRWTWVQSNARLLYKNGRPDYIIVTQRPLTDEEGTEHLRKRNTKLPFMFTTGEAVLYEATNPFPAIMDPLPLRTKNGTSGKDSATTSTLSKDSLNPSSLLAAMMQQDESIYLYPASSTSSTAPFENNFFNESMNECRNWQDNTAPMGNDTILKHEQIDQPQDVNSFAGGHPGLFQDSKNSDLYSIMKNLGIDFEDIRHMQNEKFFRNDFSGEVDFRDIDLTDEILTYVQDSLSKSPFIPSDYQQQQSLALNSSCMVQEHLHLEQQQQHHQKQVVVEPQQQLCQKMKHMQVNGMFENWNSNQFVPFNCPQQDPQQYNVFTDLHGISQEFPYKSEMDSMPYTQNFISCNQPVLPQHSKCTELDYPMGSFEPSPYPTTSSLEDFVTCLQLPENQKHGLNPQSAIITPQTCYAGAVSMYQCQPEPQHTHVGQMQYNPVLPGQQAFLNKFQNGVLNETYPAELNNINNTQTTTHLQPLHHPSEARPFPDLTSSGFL
Sequence of Peroxisome proliferator-activated receptor gamma (Homo sapiens) (P37231 whole entry, looked up): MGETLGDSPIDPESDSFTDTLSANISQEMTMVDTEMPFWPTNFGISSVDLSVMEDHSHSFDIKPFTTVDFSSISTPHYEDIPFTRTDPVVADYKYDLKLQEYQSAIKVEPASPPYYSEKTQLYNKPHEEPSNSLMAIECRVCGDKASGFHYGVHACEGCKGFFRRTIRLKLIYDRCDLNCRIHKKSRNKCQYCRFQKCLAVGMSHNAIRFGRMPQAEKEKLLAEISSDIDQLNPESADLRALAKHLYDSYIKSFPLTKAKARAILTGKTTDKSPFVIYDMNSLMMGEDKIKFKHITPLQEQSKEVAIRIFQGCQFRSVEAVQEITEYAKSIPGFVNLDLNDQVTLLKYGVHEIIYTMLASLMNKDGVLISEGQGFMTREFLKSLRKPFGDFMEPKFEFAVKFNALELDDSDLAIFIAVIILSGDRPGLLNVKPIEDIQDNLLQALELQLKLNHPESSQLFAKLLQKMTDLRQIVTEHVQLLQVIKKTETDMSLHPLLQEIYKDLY

CO/N=C(\C(=O)N[C@@H]1C(=O)N2C(C(=O)[O-])=C(C[n+]3ccc(N)n3CCO)CS[C@H]12)c1csc(N)n1
inactive: [1] | [2] | [3] | Aromatase (Homo sapiens) | [4] | [5] | [6] | [7]

C[C@H](O)CN(C)C
not listed: [1] | [6] | [13] | [14] | [15]
inactive: all other assays above

CC(=O)OCC1=C(C(=O)O)N2C(=O)[C@@H](NC(=O)Cc3ccccc3)[C@H]2SC1
inactive: [1] | [9] | [2] | [3] | Aromatase (Homo sapiens) | [4] | [5] | [6] | [7]

CC(C)(O/N=C(\C(=O)N[C@@H]1C(=O)N2C(C(=O)[O-])=C(C[n+]3ccccc3)CS[C@H]12)c1csc(N)n1)C(=O)O
not listed: [2] | [5] | [8] | [10] | [14] | [15]
inactive: all other assays above

FC(F)(F)C(F)(F)C(F)(F)C(F)(F)C(F)(F)F
not listed: [1] | [3] | [6] | [14] | [15]
inactive: all other assays above

S=C1NC=NC2N=CNC12 (stereo not given)
active: [2] 11 µM | [5] 30.6 µM | [14] 4.86 µM | [15] 8.63 µM
inactive: [1] | [9] | [3] | Aromatase (Homo sapiens) | [4]

C[N+]1(CCCCC[N+]2(C)CCCC2)CCCC1
not listed: [1] | [10] | [14] | [15]
inactive: all other assays above

CC(C)C[C@@H](NC(=O)[C@@H](O)[C@H](N)Cc1ccccc1)C(=O)O
inactive: [9] | [11] | [13] | [12] | Aromatase (Homo sapiens) | [5] | [7]
active: [1] 1.68 µM | [3] 2.37 µM | [4] 0.75 µM

N[C@H](CO)C(=O)O
inactive: [1] | [9] | [2] | [3] | Aromatase (Homo sapiens) | [4] | [5] | [6] | [7]

CCOC(=O)[C@H](CCc1ccccc1)N[C@@H](C)C(=O)N1[C@H](C(=O)O)C[C@H]2CCCC[C@@H]21
inactive: [1] | [9] | [2] | [3] | Aromatase (Homo sapiens) | [4] | [5] | [6] | [7]

O=C1CCC(c2ccccc2)(C2CCN(Cc3ccccc3)CC2)C(=O)N1 (stereo not given)
not listed: [1] | [14] | [15]
inactive: all other assays above

COc1cccc2c1[C@@H]1CN(CCCCn3c(=O)[nH]c4c(sc5ncc(-c6ccccc6)nc54)c3=O)C[C@@H]1CO2
active: [1] 11.9 µM | [4] 26.6 µM
inactive: [11]

CCCCCCCCCCCCCC(=O)OCC(COP(=O)([O-])OCC[N+](C)(C)C)OC(=O)CCCCCCCCCCCCC (stereo not given)
not listed: [1] | [3] | [14] | [15]
inactive: all other assays above

N=C(N)c1ccc(/C=C/c2ccc(C(=N)N)cc2O)cc1
not listed: [1] | [5] | [14] | [15]
inactive: all other assays above

CSCCC(N)C(=O)O (stereo not given)
not listed: [1] | [14] | [15]
inactive: all other assays above

CC(=O)NC[C@H]1CN(c2ccc(N3CCOCC3)c(F)c2)C(=O)O1
active: [13] 13.3 µM
not listed: [1] | [14] | [15]
inactive: all other assays above

O=C(O)/C=C/C(O)c1ccc(Cl)cc1 (stereo not given)
inactive: [1] | [9] | [2] | [3] | Aromatase (Homo sapiens) | [4] | [5] | [6] | [7]

Cc1cccc(C)c1NC(=O)C1CCCCN1C (stereo not given)
not listed: [1] | [3] | [14] | [15]
inactive: all other assays above
